About 1,000 (0.29%) of roughly 340,000 compounds were called active. Rule as the data show it: inconclusive = inhibition above about 27% without an active follow-up result; inactive = below that. Not all results are given here. Potency and affinity values are given separately.
Assay: NS1A inhibition, H1N1 influenza, cell based functional assay (AID 504329)
Details: percent inhibition, at 12.5 µM, active compounds read high

Row | Structure (SMILES) | inhibition
1 | Cn1c(=Nc2ccccc2)sc2ccccc21 | 9.39% (inactive)
2 | COc1ccc(N=c2sc3ccccc3n2C)cc1 | 1.52% (inactive)
3 | O=C(COC(=O)/C=C/c1cccc(Cl)c1)NC1CCCC1 | -4.83% (inactive)
4 | CC(C)(C)c1ccc(-c2n[nH]c(=S)n2CC2CCCO2)cc1 (configuration not stated) | 3.44% (inactive)
5 | O=C/C=C/c1ccccc1 | 2.7% (inactive)
6 | Cc1ccc(C2=NOC(=O)/C2=C\C=C\c2ccccc2)cc1 | -3.38% (inactive)
7 | CC1=C(C)N(C)[C@H](c2ccccc2Br)[C@H](O)C1=O | -9.31% (inactive)
8 | O=C(CSc1nnc(-c2cccnc2)n1Cc1ccccc1)N1CCOCC1 | 0.45% (inactive)
9 | Cc1nc2ncccn2c1-c1csc(Nc2ccc(O)cc2)n1 | 5.22% (inactive)
10 | Cc1ccc(Nc2nc(-c3c(C)nc4ncccn34)cs2)cc1 | -0.31% (inactive)
11 | S=C(NCc1ccco1)Nc1ccc(Cl)cc1Cl | 0.07% (inactive)
12 | N=c1n(CCN2CCOCC2)c2ccccc2n1CC(=O)c1cccc([N+](=O)[O-])c1 | 0.36% (inactive)
13 | Cc1nc2ccccc2c(=O)n1CCCN1CCOCC1 | -0.85% (inactive)
14 | O=c1[nH]c(-c2ccccn2)nc2sc(-c3ccccc3)cc12 | 1.57% (inactive)
15 | CCc1cc2c(=O)[nH]c(-c3ccncc3)nc2s1 | -1.62% (inactive)
16 | COC(=O)c1cc(NS(=O)(=O)c2ccc(NC(C)=O)cc2)ccc1Cl | 10.8% (inactive)
17 | Oc1cccc(/C=N/NC(=S)NCCN2CCOCC2)c1O | -11.6% (inactive)
18 | COc1cc(/C=N/NC(=S)NCCN2CCOCC2)cc(OC)c1OC | -0.84% (inactive)
19 | O=C(NCCCN1CCOCC1)C(=O)N/N=C/c1cccc2ccccc12 | -23.6% (inactive)
20 | S=C(NCCN1CCOCC1)N/N=C/c1ccccc1 | 4.1% (inactive)
21 | COc1cc(/C=N/NC(=S)NCCN2CCOCC2)ccc1O | -6.09% (inactive)
22 | COc1cc(OC)c(OC)cc1/C=N/NC(=S)NCCN1CCOCC1 | -3.02% (inactive)
23 | O=C(NCCCN1CCOCC1)C(=O)N/N=C/c1ccccc1Cl | -2.62% (inactive)

Row | Structure (SMILES) | inhibition
24 | CCCCNC(=S)N/N=C/c1cccc(OCC)c1O | -0.5% (inactive)
25 | N#C/C(=C\Nc1ccc(Cl)cc1)S(=O)(=O)c1ccccn1 | -7.92% (inactive)
26 | Cc1ccc2nc(SCC(=O)Nc3cccc([N+](=O)[O-])c3)[nH]c2c1 | 4.1% (inactive)
27 | CCOC(=O)C1=C(C)C(c2ccccc2O)NC(=O)N1 (configuration not stated) | -4.1% (inactive)
28 | CCCOc1ccc(-c2nc(OCC)c3ccccc3n2)cc1 | -12.4% (inactive)
29 | COc1cc2c(cc1OC)C(c1ccsc1)CC(=O)N2 (configuration not stated) | 2.33% (inactive)
30 | O=C(O)c1ccccc1Nc1ccccc1C(=O)O | 5.1% (inactive)
31 | O=C(O)c1ccccc1Nc1ccnc(Cl)n1 | 4.77% (inactive)
32 | CCOC(=O)N1CCC(=C(C#N)C(=O)Nc2cc(OC)ccc2OC)CC1 | 7.42% (inactive)
33 | Cc1nc(SCC(=O)Nc2cccc(Cl)c2)n[nH]1 | -19.4% (inactive)
34 | O=C(CSc1n[nH]c(-c2ccco2)n1)Nc1ccccc1F | 2.4% (inactive)
35 | O=C(CSc1n[nH]c(-c2ccncc2)n1)Nc1ccccc1 | -1.24% (inactive)
36 | O=C(CSc1n[nH]c(-c2cccnc2)n1)Nc1cccc(Cl)c1 | 0.29% (inactive)
37 | COc1ccccc1-c1nc(SCC(=O)Nc2ccccc2F)n[nH]1 | -2.78% (inactive)
38 | COc1ccccc1NC(=O)CSc1n[nH]c(-c2ccco2)n1 | -13% (inactive)
39 | COc1ccccc1NC(=O)CSc1n[nH]c(-c2cccnc2)n1 | 2.96% (inactive)
40 | O=C(CSc1n[nH]c(-c2cccnc2)n1)Nc1ccccc1 | -8.39% (inactive)
41 | CCOC(=O)c1c(C)[nH]c(C)c1S(=O)(=O)N(C)CC(=O)Nc1ccccc1F | -8.93% (inactive)
42 | COc1ccc(OC2C(=O)N(CCc3ccc(OC)c(OC)c3)C2c2ccc3c(c2)OCO3)cc1 (configuration not stated) | 22.8% (inactive)
43 | Cc1cc(C)cc(OCC(O)Cn2nc(C)cc2C)c1 (configuration not stated) | -5.82% (inactive)
44 | CC(C)Cc1nc(Cl)c(C#N)c2c1CCCC2 | 0.11% (inactive)
45 | COCC1CCN(C(=O)C2CCC(=O)N(C3CCCCCC3)C2)CC1 (configuration not stated) | 8.12% (inactive)
46 | COC(=O)CN1C(=O)Nc2ccc(Cl)cc2C1c1ccccc1 (configuration not stated) | 4.9% (inactive)

Row | Structure (SMILES) | inhibition
47 | CC(=O)c1nn(-c2cccc(C)c2)cc1C(=O)c1cccc(Br)c1 | 2.16% (inactive)
48 | O=C(Nc1ccc(F)cc1)c1ccc(CSc2ccc(Cl)cc2)o1 | -1.55% (inactive)
49 | C=CCn1c(SCC(=O)C(C)(C)C)nnc1-c1ccccn1 | -6.69% (inactive)
50 | COc1ccccc1N1CCN(S(=O)(=O)c2c(C(=O)N3CCOCC3)c(C)n(C)c2C)CC1 | 6.32% (inactive)
51 | CCCCCOc1ccc(C(O)C(CN2CCOCC2)c2ccccc2)cc1 (configuration not stated) | -5.3% (inactive)
52 | C[C@H](CO)N1C[C@H](C)[C@@H](CN(C)Cc2ccncc2)Oc2c(NS(=O)(=O)c3ccccc3)cccc2C1=O | -17% (inactive)
53 | COc1ccc(NC(=O)CSc2ccccn2)cc1 | 4.92% (inactive)
54 | Cc1ccccc1NC(=O)CSc1n[nH]c(-c2ccccn2)n1 | -5.83% (inactive)
55 | Cc1ccc(C)c(NC(=O)CSc2n[nH]c(-c3ccncc3)n2)c1 | -3.36% (inactive)
56 | O=C(CSc1n[nH]c(-c2ccncc2)n1)Nc1ccc(Cl)cc1 | -0.89% (inactive)
57 | COc1ccc(NC(=O)CSc2n[nH]c(-c3ccco3)n2)cc1 | -5.29% (inactive)
58 | O=C(CSc1n[nH]c(-c2cccnc2)n1)Nc1ccc(Cl)cc1 | 2.6% (inactive)
59 | O=C(CSc1n[nH]c(-c2ccncc2)n1)Nc1ccc(F)cc1 | 0.02% (inactive)
60 | O=C(CSc1n[nH]c(-c2ccco2)n1)Nc1ccc(F)cc1 | 7.45% (inactive)
61 | C[C@@H](NC(=O)Cn1cnc2c(NCc3ccccc3)ncnc21)c1cccc2ccccc12 | -9.17% (inactive)
62 | CCN(CC(=O)Nc1ccccc1C(F)(F)F)C(=O)CCS(=O)(=O)c1ccc(Cl)cc1 | -2.32% (inactive)
63 | CC(C)CN(C(=O)CN(C)CC(=O)Nc1ccc(Cl)c(C(F)(F)F)c1)c1c(N)n(CC(C)C)c(=O)[nH]c1=O | -3.46% (inactive)
64 | CN=C1CC(C)(C)CC(=O)/C1=C(/O)CCCN1C(=O)c2ccccc2C1=O | -2.2% (inactive)
65 | CC12CCC(=O)N1C(C(=O)Nc1nc(-c3ccc(F)c(F)c3)cs1)CS2 (configuration not stated) | -0.9% (inactive)
66 | Cc1cccc(NC(=S)NC2CC3CCCC(C2)N3CC(C)C)c1 (configuration not stated) | -0.58% (inactive)
67 | COc1cccc(CN2CC(C(=O)N(C)Cc3ccnc4ccccc34)CCC2=O)c1 (configuration not stated) | -0.38% (inactive)
68 | COc1cc2cc(CN(CCCN3CCOCC3)C(=O)Nc3ccccc3F)c(=O)[nH]c2cc1OC | -7.1% (inactive)
69 | CCCCNC(=O)Cc1coc2ccc3ccccc3c12 | -8.22% (inactive)

Row | Structure (SMILES) | inhibition
70 | CCC(C)[C@H](NS(=O)(=O)c1ccc(C)cc1)C(=O)N1CCC(C(=O)N[C@H](C(=O)O)c2ccccc2)CC1 (some centres not stated) | -3.12% (inactive)
71 | COc1ccc2[nH]c3c(c2c1)CCN1C(=O)C(CC(=O)NCCCn2ccnc2)C[C@H](C(=O)N2CCOCC2)[C@@]31C (some centres not stated) | -0.65% (inactive)
72 | COc1ccc(S(=O)(=O)N2CN3CCN(C3)C2)cc1OC | -1.61% (inactive)
73 | CC(=O)Nc1cccc(OCC(=O)NCCC2=CCCCC2)c1 | 5.18% (inactive)
74 | Cc1ccc(NC(=O)CSc2n[nH]c(-c3ccncc3)n2)cc1 | -14.5% (inactive)
75 | Cc1ccc(NC(=O)CSc2n[nH]c(-c3ccco3)n2)cc1 | -7.19% (inactive)
76 | CCC(C)(C)C1CCc2[nH]nc(C(=O)NCCCNC(=O)OC(C)(C)C)c2C1 (configuration not stated) | 7.94% (inactive)
77 | Cc1ccccc1CN1CCN(CC(=O)NCc2ccccc2)CC1 | -8.48% (inactive)
78 | COc1cc(C2CC(=O)Oc3c(C(CCN4CCOCC4)c4ccc(N(C)C)cc4)c(OC)cc(OC)c32)cc(OC)c1OC (configuration not stated) | 19.5% (inactive)
79 | COc1ccc(C2CC(=O)Oc3c(C(CCN4CCOCC4)c4cc(OC)c(OC)c(OC)c4)c(OC)cc(OC)c32)cc1 (configuration not stated) | -11.8% (inactive)
80 | COc1ccc(C2CC(=O)Oc3c(C(CCN4CCN(c5ccccc5)CC4)c4ccc(N(C)C)cc4)c(OC)cc(OC)c32)cc1 (configuration not stated) | 16.5% (inactive)
81 | COc1ccc(C(CCN2CCCC(C)C2)c2c(OC)cc(OC)c3c2OC(=O)CC3c2cc(OC)c(OC)c(OC)c2)cc1 (configuration not stated) | -7.41% (inactive)
82 | COc1cc(C(CCN2CCOCC2)c2c(OC)cc(OC)c3c2OC(=O)CC3c2ccc(N(C)C)cc2)cc(OC)c1OC (configuration not stated) | 13.9% (inactive)
83 | COc1cc(C2CC(=O)Oc3c(C(CCN4CCN(c5ccccc5)CC4)c4ccc(N(C)C)cc4)c(OC)cc(OC)c32)cc(OC)c1OC (configuration not stated) | 18% (inactive)
84 | Cc1ccc(S(=O)(=O)NC(C)C(=O)Nc2ccc(C(N)=O)cc2)cc1 (configuration not stated) | 7.11% (inactive)
85 | CN1C(=O)/C(=C\c2ccncc2)SC1=Nc1ccccc1 | 2.83% (inactive)
86 | CC(CCc1ccccc1)NC(=O)c1ccco1 (configuration not stated) | 18.9% (inactive)
87 | COc1ccc(N=c2oc3c(OC)cccc3cc2C(=O)NCc2ccco2)c(OC)c1 | 10.4% (inactive)
88 | CCOc1ccccc1N(C(=O)c1snc(C(N)=O)c1N)C(C(=O)NCc1ccccc1)c1ccc(O)cc1 (configuration not stated) | 11.4% (inactive)
89 | CCOc1cc(/C=N/NC(=O)c2cccc([N+](=O)[O-])c2)ccc1OS(=O)(=O)c1ccccc1 | -5.88% (inactive)
90 | OCCC1CN(C2CSCCSC2)CCN1Cc1ccccc1 (configuration not stated) | -6.56% (inactive)
91 | CN1CCN(c2ccc(CNS(=O)(=O)c3ccc(F)cc3Cl)cc2)CC1 | -10.3% (inactive)
92 | Cc1nc(SCC(=O)NCc2ccccc2)c2c(=O)n(C)c(=O)n(C)c2n1 | -13.1% (inactive)

From PubChem BioAssay AID504329 (Southern Research Specialized Biocontainment Screening …, 2011)
